# Data as given in ChEMBL document CHEMBL1201862, “PubChem BioAssay data set” (2004).
# About 750 (4.2%) of roughly 18,000 compounds were called active. Not shown: some 13% with an inconclusive outcome. The rule behind the calls is not given here. The entries come from a sample that favours actives as a whole.
# Test: qHTS for Inhibitors of binding or entry into cells for Lassa Virus.
row,SMILES,Potency
1,CC12C(=O)OC(=O)C1(C)C1CCC2O1 (stereo unspecified),562 µM (active)
